The record followed here is PubChem BioAssay (NCATS).

A number with no mark means an inactive call. Calls come from the whole dose curve; as a rule, active = well fitted curve in the direction sought with a large enough effect; inconclusive = small, poorly fitted or top-dose-only effect, or another doubt; inactive = no such curve, though single readings can be large or run the other way.

The target of this assay is Hexokinase-4 (Homo sapiens) + Glucokinase regulatory protein (Homo sapiens) (UniProt P35557+Q14397). Description: qHTS assay for inhibitors of recombinant human GCK-GKRP interaction: ADP-Glo assay (AID 743206).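 Note: plate controls were DMSO plus enzyme for no effect and no enzyme for full effect.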 Particulars: ADP-Glo luminescence, 60 min; series mostly up to 76.9 µM; activity, positive = activation: at the top concentration. A digest of the protocol: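 Pin-transferred compounds meet a 15 nM GST-GCK/15 nM FLAG-GKRP/2 uM S6P mix (dispense concentrations). ATP is then added to 0.4 mM final with 5 mM glucose, and the reaction runs 60 min at room temperature. ADP is quantified luminescently.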
Sequence of Hexokinase-4 (Homo sapiens) + Glucokinase regulatory protein (Homo sapiens) (P35557 whole entry, looked up): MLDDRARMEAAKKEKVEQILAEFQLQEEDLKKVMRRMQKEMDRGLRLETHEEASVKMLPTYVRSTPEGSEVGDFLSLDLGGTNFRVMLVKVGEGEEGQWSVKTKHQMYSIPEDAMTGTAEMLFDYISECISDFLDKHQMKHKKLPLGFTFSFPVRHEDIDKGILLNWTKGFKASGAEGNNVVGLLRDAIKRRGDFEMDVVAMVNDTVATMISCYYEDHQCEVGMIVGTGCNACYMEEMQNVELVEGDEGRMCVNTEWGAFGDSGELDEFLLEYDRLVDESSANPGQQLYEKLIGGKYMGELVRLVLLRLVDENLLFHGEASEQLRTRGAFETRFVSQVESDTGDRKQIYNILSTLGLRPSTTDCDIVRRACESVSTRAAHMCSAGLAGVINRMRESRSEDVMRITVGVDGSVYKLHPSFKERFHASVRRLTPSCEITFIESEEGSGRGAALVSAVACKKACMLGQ
Sequence of Hexokinase-4 (Homo sapiens) + Glucokinase regulatory protein (Homo sapiens) (Q14397 whole entry, looked up): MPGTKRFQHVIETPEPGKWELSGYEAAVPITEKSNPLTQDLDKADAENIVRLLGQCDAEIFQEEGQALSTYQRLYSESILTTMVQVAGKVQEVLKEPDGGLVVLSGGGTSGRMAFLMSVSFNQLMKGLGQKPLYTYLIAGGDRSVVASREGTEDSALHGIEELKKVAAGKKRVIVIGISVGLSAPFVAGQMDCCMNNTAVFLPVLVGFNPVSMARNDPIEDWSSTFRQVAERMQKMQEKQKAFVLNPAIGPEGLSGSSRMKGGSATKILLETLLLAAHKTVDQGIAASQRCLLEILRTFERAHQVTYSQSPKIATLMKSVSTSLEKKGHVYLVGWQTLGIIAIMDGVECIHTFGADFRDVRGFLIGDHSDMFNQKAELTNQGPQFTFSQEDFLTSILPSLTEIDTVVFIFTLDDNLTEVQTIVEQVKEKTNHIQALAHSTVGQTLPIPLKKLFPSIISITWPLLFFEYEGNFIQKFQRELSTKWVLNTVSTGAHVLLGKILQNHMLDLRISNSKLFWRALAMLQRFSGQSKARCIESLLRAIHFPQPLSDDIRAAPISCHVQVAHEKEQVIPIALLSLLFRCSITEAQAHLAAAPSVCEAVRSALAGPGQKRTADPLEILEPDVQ
As to `CNC(=O)[C@H]1O[C@@H](n2cnc3c(NCc4ccc(N)cc4)ncnc32)[C@H](O)[C@@H]1O`, the “activity, positive = activation” value is -1.54%.
Then `CSc1nc(N)c2ncn([C@@H]3O[C@H](COP(=O)(O)OP(=O)(O)OP(=O)(O)O)[C@@H](O)[C@H]3O)c2n1`, with -0.253%; and `CN1C2CCC1CC(OC(=O)C(O)c1ccccc1)C2` (configuration not stated), with 2.83%.
On to `CN1CCC[C@H]1c1cccnc1`, for which the “activity, positive = activation” value is 3.36%.
With `CCN(CC)c1ncnc2c1ncn2[C@@H]1O[C@H](COP(=O)(O)OP(=O)(O)C(Br)(Br)P(=O)(O)O)[C@@H](O)[C@H]1O`, the “activity, positive = activation” value is -2.4%.
Then `COc1ccccc1N1CCN(CCCCNS(=O)(=O)c2cccc3c(N(C)C)cccc23)CC1`, with 2.33%.
`Nc1nc(Cl)nc2c1ncn2[C@@H]1O[C@H](COP(=O)(O)OP(=O)(O)OP(=O)(O)O)[C@@H](O)[C@H]1O`: the “activity, positive = activation” value was 4.96%.
The value for `CN1CCc2cccc3c2C1Cc1ccc(O)c(O)c1-3` (configuration not stated) was -0.417%; that for `CCCCCCCCCCCCCCCC(=O)NCC(COP(=O)([O-])OCC[N+](C)(C)C)OCC` (configuration not stated) was -5.8%; that for `NC(CCCP(=O)(O)O)C(=O)O` (configuration not stated) was 4.43%.
The value for `C=C[C@@H]1CN2CC[C@@H]1C[C@H]2[C@H](O)c1ccnc2ccc(OC)cc12` was -2.33%; that for `CC[C@@H](C)[C@H]1O[C@]2(CC[C@H]1C)C[C@@H]1C[C@@H](CC=C(C)[C@@H](O[C@H]3C[C@H](OC)[C@@H](O[C@H]4C[C@H](OC)[C@@H](O)[C@H](C)O4)[C@H](C)O3)[C@@H](C)C=CC=C3CO[C@@H]4[C@H](O)C(C)=C[C@@H](C(=O)O1)[C@]34O)O2` was -0.374%.
